Test results: PubChem BioAssay AID588689 (Southern Research Specialized Biocontainment Screening …, 2011)
About 1,000 (0.29%) of roughly 340,000 compounds were called active. Rule as the data show it: inconclusive = inhibition above about 29% without an active follow-up result; inactive = below that. These entries were drawn from the full list. Results with a measured potency or affinity are listed apart.

Biological target: Genome polyprotein (Dengue virus type 2 (strain 16681-PDK53)) (UniProt P29991)
Test: flavivirus cap methylation enzyme inhibition – biochemical, confirmation dose response, primary screen (AID 588689)
Conditions: Dengue-2 NS5 methyltransferase capping enzyme assay, at 25 µM, stronger effect = higher value

Structure (SMILES)	inhibition	inhibition (measured here: pilot screen replicate inhibition) [%]
Cc1ccc(NC(=O)c2cc(-c3cc(Cl)ccc3O)n[nH]2)cc1C	-6.12% (inactive)	–
COc1cccc(N2CCN(C(=O)CNC(=O)c3sc4ccccc4c3Cl)CC2)c1	-1.29% (inactive)	–
O=C1CN(C(=O)COC(=O)c2ccccc2NCc2ccco2)c2ccccc2N1	-4.76% (inactive)	–
CCOC(=O)c1c(C)[nH]c(C(=O)OCC(=O)N(CC(C)C)C2CCS(=O)(=O)C2)c1C (centres undefined)	4.1% (inactive)	–
Cc1c(N(C)C(=O)c2ccccc2F)c(=O)n(-c2ccccc2)n1C	2.15% (inactive)	–
COc1cccc(C(NC(=O)c2ccccc2F)NC(=O)c2ccccc2F)c1	-5.64% (inactive)	–
CC(=NCCCNC1CCCCC1)C1=C(O)CC(C)(C)CC1=O	10.2% (inactive)	–
O=C(NC1CCCc2ccccc21)C1CCN(c2c3c(nc4ncnn24)CCC3)CC1 (centres undefined)	-6.95% (inactive)	–
O=C(O)C(Cc1ccc(O)cc1)N1C(=O)c2c(Cl)c(Cl)c(Cl)c(Cl)c2C1=O (centres undefined)	16.9% (inactive)	–
O=C(O)C(Cc1ccccc1)N1C(=O)c2cccc3cccc(c23)C1=O (centres undefined)	-2.21% (inactive)	–
O=C(O)C(Cc1ccccc1)N1C(=O)c2ccccc2C1=O (centres undefined)	-1.57% (inactive)	–
O=C(O)C(Cc1ccccc1)N1C(=O)CCC1=O (centres undefined)	-3.06% (inactive)	–
Cc1cccc(C)c1NC(=O)C(c1ccc([N+](=O)[O-])cc1)N1CCCCC1 (centres undefined)	-3.23% (inactive)	–
Cc1onc(-c2ccccc2Cl)c1C(=O)Nc1ccc(-c2nnc3n2CCCCC3)cc1	9.09% (inactive)	–
O=C(CNC(=O)c1cccs1)Nc1ccncc1	1.47% (inactive)	–
Cc1cc(C(C)(C)C)oc1C(=O)N(CC(=O)NC1CCCC1)c1cccc(C(F)(F)F)c1	-5.56% (inactive)	–
CCc1c(C(=O)O)[nH]c2ccc(Br)cc12	7.42% (inactive)	–
CCOC(=O)c1[nH]c2ccccc2c1NC(C)=O	1.39% (inactive)	–
Cc1[nH][nH]c(=O)c1C(c1cc(Br)ccc1O)c1c(C)[nH][nH]c1=O	0% (inactive)	–
O=C(CC(c1ccccc1)c1cc(Br)ccc1O)N1CCCC1 (centres undefined)	-0.78% (inactive)	–
CCOc1ccccc1NC(=O)CSCC(=O)Nc1ccccc1	0% (inactive)	–
CCOC(=O)N1CCN(CC(O)COCC2=CCC3CC2C3(C)C)CC1 (centres undefined)	6.09% (inactive)	–

Structure (SMILES)	inhibition	inhibition (measured here: pilot screen replicate inhibition) [%]
C[C@@H](C(=O)Nc1ccc2ccccc2c1)[C@H]1C[C@]1(C)[C@H](NC(=O)OCc1ccccc1)c1ccccc1	4.76% (inactive)	–
CCOC(=O)N1CCN(S(=O)(=O)N2CCCC(C(=O)NCc3ccccc3Cl)C2)CC1 (centres undefined)	-6.21% (inactive)	–
CC(NC(=O)C1CCC1)c1ccc(Cl)cc1 (centres undefined)	-3.24% (inactive)	–
Cc1ccc(-c2ccc(/C=N/N3C(=O)C4C5C=CC(CC5)C4C3=O)o2)c([N+](=O)[O-])c1 (centres undefined)	4.83% (inactive)	–
Cc1ccc(-c2ccc(/C=N/N3C(=O)C4C5C=CC(C6CC56)C4C3=O)o2)c([N+](=O)[O-])c1 (centres undefined)	-2.05% (inactive)	–
COCc1cc(C)nc(N/N=C/c2ccc(-c3ccc(Cl)cc3[N+](=O)[O-])o2)c1C#N	0.9% (inactive)	–
O=C1C2C3C=CC(C4CC34)C2C(=O)N1/N=C/c1ccc(-c2ccc(Cl)cc2[N+](=O)[O-])o1 (centres undefined)	0% (inactive)	–
Cc1nc2ccccn2c1C(=O)N/N=C/c1ccccc1Cl	0.65% (inactive)	–
CCCCOc1ccc(-c2cnc3ccccc3n2)cc1	1.6% (inactive)	–
Cc1cc(N2CCC(C(=O)NCC3CC3)CC2)nc(-c2ccccc2)n1	-10.6% (inactive)	–
COC(=O)N(C)C[C@H]1OCc2cnnn2CCCC(=O)N([C@@H](C)CO)C[C@@H]1C	0% (inactive)	–
CC1=NOC(=O)/C1=C\c1ccc(-c2ccc(Br)cc2)o1	24.5% (inactive)	–
CC1=NOC(=O)/C1=C\c1ccc(-c2ccccc2Br)o1	3.96% (inactive)	–
CC(C)N1C(=O)S/C(=C\c2ccc(-c3ccc(Cl)c(C(=O)O)c3)o2)C1=O	9.54% (inactive)	–
CC1(C)OC(=O)C(=Cc2ccc(-c3ccc(Cl)c(C(=O)O)c3)o2)C(=O)O1	-35.6% (inactive)	–
CC1=NOC(=O)/C1=C/c1ccc(-c2ccc(Cl)cc2)o1	19% (inactive)	–
CC1=NOC(=O)/C1=C\c1ccc(-c2cccc(Cl)c2)o1	6.14% (inactive)	–
CC(=O)N(c1ccccc1)c1nc2ccccc2s1	-3.1% (inactive)	–
O=C(CNCc1ccccc1Cl)Nc1ccc(C(=O)N2CCCCC2)cc1	-14.1% (inactive)	–
CNC(=O)c1ccsc1NC(=O)CS(=O)(=O)c1ccc(F)cc1	-0.55% (inactive)	–
CCN1CCN(CCCN(Cc2ccco2)C(=S)Nc2cccc(Cl)c2C)CC1	5.26% (inactive)	–
Nc1cc(=O)[nH]c(SCC(=O)Nc2cccnc2Cl)n1	11.6% (inactive)	–

Structure (SMILES)	inhibition	inhibition (measured here: pilot screen replicate inhibition) [%]
Cc1cc(/C=C2\C(=O)NN(c3ccccc3)C2=O)c(C)n1-c1ccccc1O	2.89% (inactive)	–
O=C1OC(c2ccccc2)=N/C1=C/c1cccc(OC(=O)c2cccs2)c1	6.35% (inactive)	–
COc1ccc(-n2c(C)cc(/C=C3\C(=O)NN(c4ccccc4)C3=O)c2C)cc1	3.87% (inactive)	–
O=C1NN(c2ccc(Br)cc2)C(=O)/C1=C\c1ccc(O)cc1O	-25.4% (inactive)	–
N#C/C(=C\c1cccc(OC(=O)c2cccs2)c1)C(N)=O	-25% (inactive)	–
COc1cccc(/C=C2\CCc3ccccc3C2=O)c1	1.96% (inactive)	–
COc1cc(/C=C2/C(=O)NN(c3ccccc3)C2=O)cc(Br)c1O	-40.3% (inactive)	–
COc1cc(C=C2C(=O)c3ccccc3C2=O)cc(OC)c1	18% (inactive)	–
COc1cccc(/C=C2/NC(=O)N(CC(=O)Nc3ccc(C)cc3)C2=O)c1OCc1cccc(C(=O)O)c1	-3.96% (inactive)	–
Cc1ccc2nc(-c3ccccc3)cc(C(=O)N3CCc4ccccc4C3)c2c1	-5.47% (inactive)	–
NC(N)=N/N=C/c1ccc(OCc2ccccc2Cl)cc1	-0.7% (inactive)	–
Cc1ccc(-c2nc3c(c(=O)c4ccccc4n3C)c(=O)n2-c2ccc(F)cc2)cc1	0.78% (inactive)	–
CCc1ccc(C(=O)C(C)OC(=O)c2nc3nc(C)cc(C)n3n2)cc1 (centres undefined)	-7.33% (inactive)	–
COc1cc(/C=C2/C(=O)NN(c3ccc(F)cc3)C2=O)cc(Cl)c1O	-28% (inactive)	–
O=C1NN(c2ccccc2)C(=O)C1=Cc1ccccc1	25.9% (inactive)	–
O=C1NN(c2ccccc2)C(=O)/C1=C\c1ccccc1	8.92% (inactive)	–
C#CCOc1ccc(/C=C2/C(=O)NN(c3ccc(F)cc3)C2=O)cc1OC	14.3% (inactive)	–
COc1ccc2oc(C(=O)OCC(=O)N(C)C3CCS(=O)(=O)C3)c(C)c2c1 (centres undefined)	-8.65% (inactive)	–
O=C(CNC(=O)c1ccc(F)cc1)N/N=C/c1cn[nH]c1-c1ccccc1	-12.6% (inactive)	–
CN(CC(=O)Nc1ccc(F)cc1)C(=O)CSc1nncs1	-2.59% (inactive)	–
CCCCC(=O)Nc1nnc(-c2ccco2)o1	1.48% (inactive)	–
CCNS(=O)(=O)c1ccc(NC(=O)Nc2ccc3c(c2)OCO3)cc1	-8.45% (inactive)	–

Structure (SMILES)	inhibition	inhibition (measured here: pilot screen replicate inhibition) [%]
Cc1c(F)cccc1NS(=O)(=O)c1ccc2c(c1)c(C)cc(=O)n2C	-4.58% (inactive)	–
O=C1C(Cl)=C(NCCCN2CCOCC2)C(=O)c2ccccc21	17% (inactive)	–
CN1CCN(C2=C(NS(=O)(=O)c3ccccc3)C(=O)c3ccccc3C2=O)CC1	7.03% (inactive)	–
O=C1C(Cl)=C(N2CCN(c3ccccc3[N+](=O)[O-])CC2)C(=O)c2ccccc21	3.21% (inactive)	–
NC(=O)C1CCN(C2=C(NS(=O)(=O)c3ccccc3)C(=O)c3ccccc3C2=O)CC1	0.77% (inactive)	–
NC(=O)C1CCN(C2=C(NS(=O)(=O)c3ccc(Cl)cc3)C(=O)c3ccccc3C2=O)CC1	7.95% (inactive)	–
O=C1C(Cl)=C(NCCN2CCOCC2)C(=O)c2ccccc21	4.52% (inactive)	–
Cc1ccc(C=NNc2ccc([N+](=O)[O-])cn2)cc1	-5.44% (inactive)	–
O=S(=O)(c1cc(Cl)ccc1Cl)N1CC2CCCN2c2ccc(C(F)(F)F)cc21 (centres undefined)	-10.5% (inactive)	–
Cc1ccc2cc(CCNC(=O)c3cccc([N+](=O)[O-])c3)c(=O)[nH]c2c1C	2.58% (inactive)	–
CCCn1c(=O)c2ccccc2n2c(SCC(=O)c3ccc(CC)cc3)nnc12	-1.12% (inactive)	–
Cc1cc(CN2CCCC(CNC(=O)c3ccc(F)cc3)C2)cc(C)c1O (centres undefined)	-7.66% (inactive)	–
C=CCOc1cccc(C2C(C(=O)c3ccc(C)o3)=C(O)C(=O)N2CCN(C)C)c1 (centres undefined)	-3.18% (inactive)	–
Cc1cc(N2C(=O)C(O)=C(C(=O)c3cc4ccccc4o3)C2c2cccc(Br)c2)no1 (centres undefined)	5.32% (inactive)	–
CCCOc1ccc(C2C(C(=O)c3cc4ccccc4o3)=C(O)C(=O)N2c2cc(C)on2)cc1 (centres undefined)	27.6% (inactive)	–
COc1cccc(C2C(C(=O)c3cc4ccccc4o3)=C(O)C(=O)N2c2cc(C)on2)c1 (centres undefined)	11.6% (inactive)	–
C=CCOc1cccc(C2C(C(=O)c3ccc(C)o3)=C(O)C(=O)N2Cc2ccncc2)c1 (centres undefined)	-1.6% (inactive)	–
COc1ccc(C2C(C(C)=O)=C(O)C(=O)N2c2ccccn2)cc1 (centres undefined)	0.65% (inactive)	–
CCCOc1ccc(C2C(C(=O)c3cc4ccccc4o3)=C(O)C(=O)N2c2cc(C)on2)cc1OC (centres undefined)	-3.55% (inactive)	–
CCCOc1ccc(/C(O)=C2\C(=O)C(=O)N(c3ccccn3)C2c2ccccc2F)cc1C (centres undefined)	22.2% (inactive)	–
COc1cc(C2CC(=O)Oc3cc(O)ccc32)cc(OC)c1OC (centres undefined)	1.65% (inactive)	3.63
C=CCN1CCN(C(c2cc(OC)ccc2OC)c2nnnn2CC2CCCO2)CC1 (centres undefined)	1.37% (inactive)	–
